Hits are enriched below; roughly 11% of the tested compounds scored in any of these assays.
Sm TGR inh: inhibitors of Schistosoma mansoni thioredoxin glutathione reductase; purified TGR, DTNB reduction, TNB absorbance 405 nm; Potency, µM (series often up to 114 µM), inactives show at the highest dose activity change, negative = inhibition, actives largely listed as inhibitors; hit rate 3% among 360,000; AID 485364; note: % is set by controls: 0 for no effect and ±100 for the full control effect; nearly all actives have a fitted effect of over 60% in size
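TGR 20 nM + NADPH 100 uM (dispensed conc.), cpd preinc 15 min RT; start with NADPH (500 uM addition) then DTNB (15 mM addition). Kinetic TNB absorbance, 405 nm filter. Four-parameter Hill fit across titration.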
NS1 function inh: inhibitors of influenza NS1 protein function; hit rate 0.4% among 270,000; Potency, µM (series often up to 46.1 µM), for inactives: top-dose activity, positive = more growth; calls by dose curve; note: actives are rising curves; nearly all actives have a fitted effect of over 50% in size
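Compounds were scored for reversing the slow growth caused by influenza A NS1 in S. cerevisiae, measured by optical density at 600 nm. Assay medium contained 2% galactose at pH 6.0; NS1-free yeast of the same strain were the positive control.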
Pf growth 96h: P. falciparum growth inhibition at 96 hour, primary screen for plastid delayed-death inhibitors; Potency, µM (highest dose often 28.7 µM), for inactives: top-dose activity change, negative = inhibition, actives largely listed as inhibitors; P. falciparum luciferase reporter growth, 96 h; hit rate 6.9% among 320,000; AID 504834; note: % is set by controls: 0 for no effect and ±100 for the full control effect
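Luminescence readout: decreased luciferase signal marks inhibited growth of reporter-expressing P. falciparum in infected red cells (2% hematocrit, 0.05% parasitemia final), exposed to compound two generations (96 h, 37 C, 5% CO2).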
Pf growth 48h: P. falciparum growth inhibition at 48 hours (one generation); P. falciparum luciferase growth in erythrocytes, 48 h; Potency, µM (highest dose often 28.7 µM), without a hit: at the highest dose activity change, negative = inhibition, hits mostly inhibitors; hit rate 5.9% among 310,000; AID 504832; note: % is set by controls: 0 for no effect and ±100 for the full control effect
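Luminescence readout; reporter = integrated firefly luciferase in P. falciparum. RBC culture at 2% hematocrit, 0.1% parasitemia final, 37 C/5% CO2; decreased signal taken as growth inhibition.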
AMA1 RON2 block: AMA1-RON2 (P. falciparum) interaction inhibition. AlphaScreen AMA1-biotinylated RON2 peptide binding. Potency, µM (series often up to 58.2 µM), for the others: at the top dose activity change, negative = inhibition, actives largely listed as inhibitors. hit rate 0.2% among 360,000. AID 720542;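 note: 0% = vehicle wells and -100% = peptide control; nearly all actives have a fitted effect of over 45% in size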
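AMA1 (3D7) with his tag at 25 nM final met compounds first, then biotinylated RON2 peptide at 25 nM; detection used donor plus acceptor beads, 10 µg/mL apiece, read by AlphaScreen after 30 min at room temperature.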
Numbers without * were called inactive; ? = inconclusive; / = not tested or not shown; [ ] = another dose, or the depositor's remark. Unless noted, calls come from the whole dose curve; as a rule, active = well fitted curve in the direction sought with a large enough effect; inconclusive = small, poorly fitted or top-dose-only effect, or another doubt; inactive = no such curve, though single readings can be large; an effect the other way counts as inactive or inconclusive. Potency is the fitted concentration of half-maximal effect.

SMILES | Sm TGR inh | NS1 function inh | Pf growth 96h | Pf growth 48h | AMA1 RON2 block
CCNCC(=O)N1c2ccccc2CCc2ccc(NC(C)=O)cc21 | -25% | 1% | 11% | 11% | 56%
Cc1cccn2c(=O)c(/C=C(\C#N)C(N)=O)c(N3CCN(c4cccc(Cl)c4)CC3)nc12 | 0% | 14% | 9.3µM* | ? | -17%
Cc1ccc(Cl)cc1-c1cc(C(=O)Nc2ccc(F)cc2)[nH]n1 | / | / | / | / | 13%
Cc1ccc(Cn2c(/C=C/c3ccco3)nc3ccccc32)cc1 | 11µM* | -16% | ? | -13% | -7%
O=C(N/N=C/C=C\c1ccccc1[N+](=O)[O-])c1cccs1 | -15% | -1% | 2.9µM* | 17% | 82%
CCc1cc(=O)oc2cc(C)cc(OCC(=O)NC(Cc3ccc(Cl)cc3)C(=O)O)c12 (stereo not given) | -1% | 29% | ? | 29% | 13%
O=c1ncn(C2CCCCC2)c(=O)[nH]1 | / | / | / | / | 4%
CCOc1cccc(C(=O)NC(=S)Nc2ccccc2)c1 | 40µM* | 27% | -20% | 245% | 29%
COC(=O)c1ccc(Cn2nnc3c(=O)[nH]c(C4CCCN(S(=O)(=O)c5cccc(Cl)c5)C4)nc32)cc1 (stereo not given) | 2% | 4% | ? | ? | 6%
NC(=O)C1(N2CCCCC2)CCN(C(=O)Nc2ccc(F)cc2F)CC1 | -8% | / | / | / | /
Cn1c(=O)c2c(nc(CN3CCN(C(=O)c4ccco4)CC3)n2Cc2cccc(Cl)c2)n(C)c1=O | 25µM* | -5% | -6% | 4.7µM* | -6%
Cn1c(C(C#N)C2=C(Cl)C(=O)N(c3ccccc3)C2=O)nc2ccccc21 (stereo not given) | 45µM* | -44% | -2% | ? | /
COc1ccc(S(=O)(=O)NCc2cccnc2)cc1C | 1% | -11% | 14% | 31% | 5%
CC(=O)Nc1nc2ccccc2n1Cc1ccccc1Cl | 8% | -4% | ? | 3.3µM* | 64%
CC(C)(C)CC(=O)Nc1cc(S(=O)(=O)N2CCCCCC2)ccc1Cl | -3% | -7% | -14% | -1% | 7%
CC1=[N+](C)c2ccc3ccccc3c2C1(C)C | -20% | 8% | 12µM* | ? | -27%
COc1ccc(Cc2cnc(N)nc2N)cc1OC | / | / | 3.8µM* | 2.4µM* | /
CC(=O)Oc1ccc(C2=NN(c3ccccc3)C(c3ccccc3)C2)cc1 (stereo not given) | 9% | 3% | 11% | 12µM* | 117%
S=C1N(c2ccccc2)CN(C2CCCCC2)CN1c1ccccc1 | 13% | 2% | -11% | 12% | 3%
O=C(Sc1ccc(Cl)cc1)c1cccc(Cn2cc(C(F)(F)F)ccc2=O)c1 | 20µM* | 0% | 0% | 0% | -9%
COc1cccc(CNC(=O)C(Cc2ccccc2)NS(=O)(=O)c2ccc3c(c2)CCN3C(C)=O)c1 (stereo not given) | -3% | / | / | / | /
Cc1ccc(CNC(=O)c2ccc(N3CCC4(CC3)CC(c3ccccc3)=NO4)c(NC(=O)c3ccco3)c2)cc1 | -1% | 29% | 1µM* | ? | -6%
Cc1cc(C2CCCCC2)n(O)c(=O)c1 | -4% | / | 0.47µM* | 0.74µM* | 69%
C=C(C)CN(CC)Cc1c(C(=O)N(C)CCCC)nc2ccccn12 | -6%[57.1 µM] | 1% | 9.3µM* | -9% | 15%
Cc1ccccc1OCCC(=O)Nc1ccc(S(=O)(=O)N(C)C2CCN(C)CC2)cc1 | -2% | / | 3.7µM* | 2.9µM* | 7%
SMILES | Sm TGR inh | NS1 function inh | Pf growth 96h | Pf growth 48h | AMA1 RON2 block
Cc1cc(OCC(=O)c2cccc(C(F)(F)F)c2)n2cnnc2n1 | 7% | 4% | 10% | 36% | 11%
O=C1C=C(c2ccccc2)OC2(CCCC2)O1 | -14% | 33% | ? | -4% | -4%
COc1ccc(S(=O)(=O)NCC(c2ccco2)S(=O)(=O)c2ccc(C)cc2)cc1F (stereo not given) | 0.4µM* | / | / | / | /
COc1ccc(N=Cc2ccc(-c3ccccc3)o2)cc1 | 4% | -3% | 12µM* | 9% | ?
COc1cc(CN2CCN(Cc3ccc(C)cc3)C(CCO)C2)cc(OC)c1O (stereo not given) | 6.3µM* | 5% | -17% | 0% | 8%
CSc1ncccc1C(=O)OCC(=O)NC1CC1 | 8% | / | 16% | 7% | -4%
COc1cc(CNc2ccc(O)cc2)cc(Br)c1OCc1ccccc1 | -23% | 0% | 60% | ? | 49%
COC(=O)c1cc2oc(C)cc2n1CC(=O)Nc1ccc(C)c(C)c1 | -19% | -11% | 1.7µM* | 0% | 1%
CCC/C(O)=C1\C(=O)CCCC1=NC(C)C(=O)O (stereo not given) | 1% | 4% | 3.7µM* | ? | 5%
C=CCN1C(=O)c2ccc(C(=O)N(C)CC(=O)Nc3ccccc3Cl)cc2C1=O | 4% | / | 28% | -17% | 2%
Oc1ccc(C[C@@H]2CNC(=S)N2CCCCC2CCCCC2)cc1 | 1% | 7% | ? | ? | 11%
c1ccc(C2=Nn3c(nnc3-c3ccco3)SC2)cc1 | -13% | 1% | 16% | -6% | 0%
CC(C)Oc1ccc(Cc2cnc(N)nc2N)cc1 | -2% | 10% | 6.6µM* | / | 18%
Brc1cccc(-c2cnn3c(-c4ccccc4)cc(-c4ccccc4)nc23)c1 | -3% | / | / | / | /
COC(=O)C1=C(c2ccc(F)cc2OCc2ccccc2)C[C@@H]2CC[C@H]1N2C(=O)NCc1ccc(N(C)C)cc1 | -10% | / | ? | 12µM* | ?
Cc1ccc(OCC(=O)N2N=C(c3cccnc3)CC2(O)C(F)(F)F)cc1C (stereo not given) | 6% | 5% | 9.3µM* | ? | 22%
CC1=C(C(=O)OCC(C)C)C(c2cc3c(cc2Br)OCO3)NC(=O)N1C (stereo not given) | -13% | -65% | -23% | 10µM* | 14%
CCN(CC)CCOC(=O)C(Cc1ccco1)Cc1cccc2ccccc12 (stereo not given) | / | / | / | / | 25µM*
O=C(CSCC(=O)Nc1ccccc1)N/N=C/c1c(O)ccc2ccccc12 | -13% | -4% | 1.9µM* | 2.6µM* | 28%
CN1C(=O)C(=Cc2cccnc2)C(=O)N(C)C1=O | -17% | -5% | -13% | -5% | 8%
Cc1cccc(-n2nc(C)c(C(=O)Nc3cc(C)ccc3C)c2-n2cccc2)c1 | 10% | / | / | / | /

Compound activity deposited in PubChem BioAssay by National Center for Advancing Translational Sciences (NCATS).
